Measurements from the OligoGym collection.

Target: TJP3
Test: pooled miR-30 sensor sort-seq; sequence = guide strand
Conditions: shRNA
Note: reference of the scale not given here.

| Sequence | sensor-assay potency score (higher = more potent) |
| --- | --- |
| TTCAGTGACAGGTTCTGGCTAG | 0.155 |
| TACAACCATGGATCCACCGGGC | -0.563 |
| TAGAATGAGATCTCCTTCCTGC | 0.597 |
| TTGAGCTCCTGGTACCAGGTGT | 0.444 |
| TTGACGCCAAACTCTTCGCTGT | -0.592 |
| TACCACGTCAGATACAACCATG | -1.34 |
| ATAGGTTCGCATGCTGTCCTGT | -0.0267 |
| TCTAGTTTGATGATCTTGGAGG | -0.916 |
| TTCATCTGCACGTCCTGCCGTG | -0.0273 |
| ATCGTCTTCATCCGAGTCCTGG | -0.452 |
| TCGTAGTCGCTGTTAACGCGGC | -0.824 |
| TTCTGGAATCTACTGAACTTTC | -1.4 |

Target: TKT
Test: as above
Conditions: shRNA

| Sequence | sensor-assay potency score (higher = more potent) |
| --- | --- |
| TTCTGGTAGATGTCCATCTGGT | -0.51 |
| TTGTCCCCAACTTTGTAGCTGG | -0.755 |
| TTTCTTTCTTCAGCAGTTCGGC | -0.762 |
| TAGATGATGGCATTTTCTGGGC | -0.904 |
| TTGTCGAAGTATTTGCCGGTGT | -0.129 |
| TTGTCCAGCTTATAGATGCTGG | -1.07 |
| TCCTTTTTGAAGATCTCCGAGA | -0.964 |
| TAAAAGACAGTTGATGTGGGGA | 0.52 |
| TTGCTCTTCAGGACCACCTTGG | -0.197 |
| TTGAAGATCTCCGAGAAGGTGG | 0.421 |
| TTTTTGCTCTGGATCTGGCTGT | 0.312 |
| TTGATGTGGGGACTGACCGAAA | -0.805 |
